Screening results (PubChem BioAssay)
Sampled rows, rich in hits. Any-hit rate of the full collection: about 19%.
TDP1 cell noCPT – qHTS for Inhibitors of human tyrosyl-DNA phosphodiesterase 1 (TDP1): qHTS in cells in absence of CPT; actives 15% (n = 420,000); DT40 Tdp1-/- hTDP1 cells, no CPT, ATP luminescence, 48 h; Potency, µM (top dose mostly 46.2 µM), without a hit: at the highest dose activity change, negative = growth inhibition, hits mostly inhibitors; further: potency means the concentration at half of the fitted maximal effect; on the % scale 0 is the no-effect control and ±100 the full control effect; nearly all actives have a fitted effect of over 55% in size
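Seeded 400 DT40-hTDP1 cells/well (vehicle DMSO, no 20 nM CPT); pinned compounds; ≥48 hr at 37 °C; CellTiter-Glo luminescence as viability measure.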
DT40 TDP1 CPT – DT40-hTDP1 cell growth loss with CPT. chicken DT40 Tdp1-/-;hTDP1 cells + 20 nM CPT, ATP luminescence, 48 h. Potency, µM (doses to about 46.2 µM), without a hit: at the top dose activity change, negative = growth inhibition, hits mostly inhibitors. actives 12% (n = 420,000). AID 686979; further: potency means the concentration at half of the fitted maximal effect; on the % scale 0 is the no-effect control and ±100 the full control effect; nearly all actives have a fitted effect of over 55% in size
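Cell growth measured by CellTiter-Glo luminescence after a minimum 48 h, 37 C compound exposure with 20 nM CPT in Tdp1-knockout DT40 cells stably expressing hTDP1, seeded 400/well; qHTS titration format.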
IL1B secr inh – blocks inflammasome-driven IL-1 beta release | actives 4.7% (n = 360,000) | THP-1 LPS/ATP IL-1B secretion, AlphaLISA, 16 h; hits give low values | activity change, % at 57.5 µM; in the data active means activity change below about -50%; inconclusive means mostly about -30% to -49%; further: on the % scale 0 is the no-effect control and ±100 the full control effect
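Secreted IL-1B measured by AlphaLISA bead assay after 16 h compound exposure of THP-1 cells; compounds (final up to 57.5 uM) added 1 h before LPS (250 ng/mL) and ATP (1.25 mM) stimulation; lower signal means less secretion.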
SW480 rereplic – DNA re-replication induction in SW480 cells | SW480 DNA re-replication, Hoechst DNA content imaging, 48 h | Potency, µM (series often up to 46.1 µM), without a hit: at the highest dose re-replication activation, usual class: activators | actives 1.8% (n = 340,000) | AID 624297; further: potency means the concentration at half of the fitted maximal effect; % of control where 0% means no effect; nearly all actives have a fitted effect of over 55% in size
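Quantitative HTS format with DMSO vehicle controls; 48 hr drug incubation at 37 C, then 40 min Hoechst staining and scanning imager measurement at 405 nm excitation.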
Chronic BCR inh – blocks chronic active B-cell receptor signaling; ABC-DLBCL IkBa-CBG/CBR reporter, luminescence ratio, 4 h; Potency, µM (highest dose often 46.1 µM), for inactives: at the highest dose activity change, negative = inhibition, usual class: inhibitors; actives 0.05% (n = 340,000); AID 493014; active means well fitted inhibition curve with a large enough effect in the signal ratio, with a control signal flat, not every such curve was filed as active; inconclusive means small, poorly fitted or top-dose-only effect, or effect the other way, or a change in a side signal; the % refers to the signal ratio;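 further: potency means the concentration at half of the fitted maximal effect; plate controls were basal doxycycline-induced cells for no effect and cells given 10 µM MG132 for full effect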
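Concentration-response series (up to 46 uM) were applied to TMD8 dual-reporter cells for 4 h at 37C with doxycycline. Green/red ratio, after filter-overlap correction, defined %Activity; red signal alone was normalised to basal cells and zero luminescence.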
MCF10A rereplic – inducers of DNA re-replication in MCF 10A breast cells | actives 2.9% (n = 350,000) | AID 624296 | Potency, µM (doses to about 46.1 µM), inactives show top-dose activity, positive = re-replication, actives largely listed as activators | MCF 10A DNA re-replication, Hoechst nuclear intensity, 48 h; further: potency means the concentration at half of the fitted maximal effect; % of control where 0% means no effect; nearly all actives have a fitted effect of over 50% in size
* = called active by the depositor; ? = inconclusive; nt = not tested or not shown; ! = not active in a repeat; [ ] = dose if it differs, or a comment. Unless noted, the call rests on the fitted dose curve; in most records, active means well fitted curve in the direction sought with a large enough effect; inconclusive means small, poorly fitted or top-dose-only effect, or another doubt; inactive means no such curve, though single readings can be large; an effect the other way counts as inactive or inconclusive.

SMILES | TDP1 cell noCPT | DT40 TDP1 CPT | IL1B secr inh | SW480 rereplic | Chronic BCR inh | MCF10A rereplic
Cn1cccc1C(=O)N1CCC2(CCN(Cc3ccccc3)CC2)CC1 | -6% | 0% | nt | nt | nt | nt
CCC(=O)NCCNc1nc2cc(C)c(C)cc2cc1C#N | -14% | 3% | -1 | -1% | 1% | 0%
CC(C)c1ccc2oc(=O)cc(CN3CCN(c4ccccc4)CC3)c2c1 | ? | ? | 8 | -5% | 1% | 1%
Cc1ccc2[nH]c(-c3ccccc3)cc(=O)c2c1 | 0.65µM* | 0.82µM* | 70 | ? | 5.6µM* | ?
CCOC(=O)CCNC(C(=O)OCC)c1ccccc1 (centres undefined) | -21% | -1% | 2 | -4% | -3% | 7%
CCCCOCCCNC(=O)C[C@@H]1C[C@@]2(C(=O)OC)CC(C)(C)CC=C2N(Cc2ccccc2)C1=O | ? | 21µM* | ? | nt | nt | nt
COc1ccc(N=C2C(=O)N3CCCc4cccc2c43)cc1 | ? | ? | 1 | -6% | 3% | 8%
O=C(N=Nc1c(O)[nH]c2ccccc12)c1cccc(S(=O)(=O)Nc2ccccc2Cl)c1 | -9% | ? | 13 | -85% | ? | 1%
O=C(COC(=O)CC1CC2CCC1C2)Nc1cc([N+](=O)[O-])ccc1F (centres undefined) | 0% | 14% | -54* | ? | -7% | -2%
Cc1nn(C(C)C(=O)NCc2cccc(F)c2)c(=O)c2c1sc1ccccc12 (centres undefined) | ? | -5% | nt | nt | nt | nt
CCOC(=O)n1c(=O)n(Cc2ccc(Cl)cc2Cl)c2ccccc21 | ? | ? | -8 | -2% | -7% | ?
Cc1cc(C)c(S(=O)(=O)Nc2ccc(-c3ccc(N4CCCCC4)nn3)cc2)cc1C | 18µM* | 8.2µM* | nt | nt | nt | nt
CCOC(=O)c1oc2ccc(S(=O)(=O)Nc3ccc4c(c3)n(C)c(=O)n4C)cc2c1C | 21µM* | ? | ? | 1% | ? | 1%
Cc1ccc(C(=O)NC(=S)Nc2cccc3c(C)cc(C)nc23)cc1 | 21µM* | ? | 12 | -1% | -2% | ?
COCCNc1nc(-c2ccccc2F)c2sc(-c3ccccc3)cc2n1 | ? | 18µM* | ? | nt | nt | nt
Cc1ccc(C)n1-n1c(C)nc2scc(-c3cccs3)c2c1=O | 18µM* | ? | 14 | -1% | 0% | -7%
COC(=O)CN(C#N)c1nc(NCc2ccccc2)nc(OC)n1 | ? | ? | -67* | -3% | -4% | 10%
CNC(=O)CCC(=O)Nc1ccc(C(=O)OC)cc1 | 0% | 3% | -11 | 0% | 1% | -1%
CC(=O)NCCc1c[nH]c2ccc(O)cc12 | -18% | 18µM*! | 2 | -15% | nt | ?
CC(C)CC(N)c1csc(Nc2cnccn2)n1 (centres undefined) | 9.2µM* | 13µM* | -16 | nt | nt | nt
COc1ccc(CN(CC(=O)NC2CCCC2)C(=O)c2ccc(-c3ccccc3)[nH]2)cc1 | ? | -28% | -68* | 3% | 7% | 2%
O=C(CSc1nc(-c2cccs2)nc2cc(=O)[nH]n12)Nc1cccc(C(F)(F)F)c1 | 2% | 8% | nt | nt | nt | nt
COc1ccccc1NS(=O)(=O)c1ccc(C(=O)NCc2ccc(S(N)(=O)=O)cc2)cc1 | 15µM* | ? | 9 | 4% | -14% | 18%
COc1ccc(C(=O)Nc2ccc3c(c2)OCCO3)cc1 | -15% | -28% | -15 | 7.3µM* | ? | ?
N#C/C(=C\C=C\c1ccccc1[N+](=O)[O-])C(=O)NC1CCCCC1 | 9.2µM* | 9.2µM* | -104* | ? | ? | 9.2µM*
SMILES | TDP1 cell noCPT | DT40 TDP1 CPT | IL1B secr inh | SW480 rereplic | Chronic BCR inh | MCF10A rereplic
CC1(c2nnnn2-c2ccc3c(c2)OCCO3)CCC(=O)N1C1CCN(Cc2ccccc2)CC1 (centres undefined) | -30% | 0% | 14 | nt | nt | nt
CCN(CC)CCOC(=O)c1ccc(NC(=O)c2cc3cccc(OC)c3oc2=O)cc1 | ? | 21µM* | nt | nt | ? | nt
c1ccc(Nc2nc(N3CCNCC3)nc(N3CCOCC3)n2)cc1 | ? | ? | -63* | ? | ? | ?
C/C(=N\NC(=O)c1csc(C)c1C)c1ccc(C)s1 | 2.9µM* | 2.6µM* | -16 | -6% | 3% | 1%
NNc1nc(-c2ccccc2Cl)nc2ccccc12 | -20% | -29% | -2 | -5% | -9% | -3%
CCOC(=O)C1=CN(CC)S(=O)(=O)NC1c1ccc(C(F)(F)F)cc1 (centres undefined) | -16% | -19% | 34 | -15%[9.22 µM] | 7% | ?
CC(=O)Nc1nonc1-c1nnc(SCC(=O)Nc2cc(Cl)ccc2C)n1C | -26% | -20% | nt | nt | nt | nt
COc1ccccc1-c1sc2cc3c(cc2c1-c1ccc2c(c1)OCO2)OCO3 | ? | ? | 4 | ? | ? | 8%
CCC(Cn1nnc2ccccc2c1=O)NC(=O)Nc1ccccc1Cl (centres undefined) | ? | -17% | nt | nt | nt | nt
COc1ccc(OCCN2CCC(C(=O)NC(C)c3cccc4ccccc34)CC2)cc1 (centres undefined) | ? | ? | -23 | nt | nt | nt
COc1ccc(OC)c(-c2ccnc(-n3ncc(C(=O)N(C)CCO)c3C3CC3)n2)c1 | -3% | -1% | nt | nt | nt | nt
COc1cc(/C=C/C(=O)c2ccc(NS(=O)(=O)c3ccc(C)cc3)cc2)cc(OC)c1O | ? | ? | -103* | ? | ? | 18µM*
O=C(CCS(=O)(=O)c1ccccc1)Nc1ccc(Cl)cn1 | -13% | -3% | 4 | 2% | 2% | -8%
COc1ccccc1C(=O)Nc1nnc(SCC(=O)NCc2ccco2)s1 | ? | ? | -22 | 21µM* | 2% | 0%
CCOc1ccccc1NC(=S)/C(=C(\[O-])c1ccc2c(c1)OCCO2)[n+]1ccc(CC)cc1 | nt | 21µM* | -12 | ? | 8% | 23%
Cc1c(NC(=O)c2ccc(C(=O)Nc3c(C)n(C)n(-c4ccccc4)c3=O)cc2)c(=O)n(-c2ccccc2)n1C | -2% | ? | 30 | -1% | 0% | 1%
